Experimental data published in the supplement of paper PMC11417369.
In all, about 25,000 sequences were measured (“ln(normalized median fluorescence intensity)”: median about 7.1, highest 2% from about 10 on). The list comes from a sample in which the highest values are over-represented; it also holds similar and randomly drawn sequences.

test system: PfSIP2 AP2 domain 1 (GST-tagged); assay: gcPBM binding intensity (ln(normalized median fluorescence intensity)); higher = stronger DNA binding
Procedure, shortened: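 Probes on an Agilent 4 × 180k array were primer-extended, double-stranded and 36 bp long, taken from intergenic genomic regions, with negative controls added. GST-tagged P. falciparum DNA-binding domains from E. coli, about 25 μg on average, were applied to the array for 1 h in 1× PBS containing 1% milk, 0.2 mg/ml BSA, 0.5% salmon testes DNA and 0.03% Triton X-100. Binding intensity, obtained after Alexa488 anti-GST antibody detection and a 488 nm scan, is the highest Masliner-normalised natural-log median intensity across replicate spots of either probe orientation.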

Sequence	gcPBM binding intensity (ln)
AAAAAAAAAAATTAAAGTACAAAAATATTAAAAATA [XGTACX_site6517]	6.8
TATATATTTTCTTTTGCACACTGTTTTCCTTTTTTT [CACACA_site2739]	7.02
TTAAAAGTTATGGATACACACATATAAATATAGATT [CACACA_site7175]	6.77
ATATTTTATATAATAGTGCAAATAATATTAAATAAT	8.4
TACTTTTATATAGAAAGTACATACAATTCATAGAAT [XGTACX_site2182]	6.98
TATACAGATAAATACACACACACATATATATATATA [CACACA_site4845]	9.39
ATCATATTTATATTGGTGCATTATGCATGAAATTTA [GTGCAC_site9571]	9.94
TATGCAAGGAACCACACACACACACGGAAATGTATA [CACACA_site6490]	6.94
TTTATAAATATTCTCACACACTTTTTATTTTAACAA [CACACA_site6454]	6.93
CATCTCATATTTTGAAGTACTAAGAAAAGATATAAA [XGTACX_site6867]	7.07
GTACATATATACATTACACACGGTTTGATTTAAAAA [CACACA_site3379]	7.26
ATGATATATTTAATAGTGCACTAATTAAAATTATTA [GTGCAC_site9418]	11
AAATAACAAAAGAAGGTGCTCATAAAAATTCATACA [GTGCAC_site9864]	8.23
ACATATGAATATAATACACACTTGTATTATTAATAT [CACACA_site8546]	6.85
TTAAAAATGAACATATGTACATATATATATATATAT [XGTACX_site7923]	9.39
ATATATTTTAGGAGAGTGCATTTAATATTATTTAAT [GTGCAC_site9444]	8.99
AAAAAAAGAAATTAGGTGCATAGCATTAACCGATAA [GTGCAC_site9582]	10.1
TCTTAAAATATATAGGTGCAAAAAAAAAAAAAAAAA	10.6
AATAGAAAAAAATAAGTGCATTTTGGTATTCATCAT [GTGCAC_site9614]	8.14
CATGAGGTATAAAAGGTGCAAATTAATGAGAACATT	11.1
TAAGAAATTGAGCGCACACATACATCTGTGGGATGG [CACACA_site1548]	6.71
TAGGTACATAAATTGGTGCAAAGTGTACATATATAT	9.97
AATCATATTAGTATGGTGCAACATATATAAATATAT	10.8
ATATATATTATATAGTGTACCTATGTATAATAATAT [XGTACX_site1683]	7.16
TATATATATATATGTGGTACATAAAATTATTATTTT [XGTACX_site4554]	9.55
ATAATAAAAAAAAATGCACACATATATATATATATA [CACACA_site8766]	9.29
